Data reported in paper PMC4336329 (PLoS ONE, 2015).
The whole screen tested about 310,000 compounds, of which about 14,000 (4.5%) showed an effect of 50% or more. Effects have a minus sign here. The sample holds strong results, similar compounds and a random draw of the others, so the mix is not that of the screen.

target: human ether-à-go-go-related gene (hERG) potassium channel (human, UniProt Q12809); assay: primary screen, population patch clamp on CHO cells stably expressing hERG; higher = less effect of the substance
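Further: peak tail current of the secondary pulse compared with the same well before compound.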

human ether-à-go-go-related gene (hERG) potassium channel, sequence (Q12809 whole entry, looked up): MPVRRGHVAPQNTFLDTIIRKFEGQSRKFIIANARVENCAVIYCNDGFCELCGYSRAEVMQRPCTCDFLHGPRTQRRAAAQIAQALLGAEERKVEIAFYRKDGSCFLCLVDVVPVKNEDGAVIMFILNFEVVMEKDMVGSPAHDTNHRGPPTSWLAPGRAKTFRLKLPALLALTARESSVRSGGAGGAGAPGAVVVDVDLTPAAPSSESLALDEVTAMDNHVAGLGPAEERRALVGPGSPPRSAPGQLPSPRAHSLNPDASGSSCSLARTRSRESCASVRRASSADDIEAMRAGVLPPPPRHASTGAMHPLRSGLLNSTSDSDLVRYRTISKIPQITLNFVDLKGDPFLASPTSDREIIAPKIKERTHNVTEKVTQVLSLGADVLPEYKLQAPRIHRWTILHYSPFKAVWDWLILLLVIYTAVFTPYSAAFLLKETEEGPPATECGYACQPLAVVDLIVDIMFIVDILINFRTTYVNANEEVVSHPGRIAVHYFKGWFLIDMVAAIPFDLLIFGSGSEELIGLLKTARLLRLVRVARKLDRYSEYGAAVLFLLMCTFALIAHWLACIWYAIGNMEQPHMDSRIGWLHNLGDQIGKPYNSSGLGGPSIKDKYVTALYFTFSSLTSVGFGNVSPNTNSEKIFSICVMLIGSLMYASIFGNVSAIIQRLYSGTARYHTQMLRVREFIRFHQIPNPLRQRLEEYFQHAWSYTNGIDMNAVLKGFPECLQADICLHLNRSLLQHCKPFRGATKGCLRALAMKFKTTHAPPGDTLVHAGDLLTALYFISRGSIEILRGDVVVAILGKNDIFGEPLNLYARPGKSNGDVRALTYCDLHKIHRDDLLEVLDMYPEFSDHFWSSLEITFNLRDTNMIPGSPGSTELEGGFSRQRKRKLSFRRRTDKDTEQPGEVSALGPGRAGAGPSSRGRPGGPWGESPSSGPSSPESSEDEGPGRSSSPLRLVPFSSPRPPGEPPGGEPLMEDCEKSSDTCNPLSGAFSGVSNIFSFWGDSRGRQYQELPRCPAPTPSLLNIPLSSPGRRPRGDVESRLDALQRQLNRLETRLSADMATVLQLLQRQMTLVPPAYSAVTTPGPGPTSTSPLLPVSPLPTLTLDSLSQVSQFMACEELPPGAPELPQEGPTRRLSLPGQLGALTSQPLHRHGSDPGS

Compound | hERG current change (%, negative = inhibition) at 10uM
Cc1cc(C)c2nc(N3CCCN(C(=O)c4cnccn4)CC3)c(C#N)cc2c1 | -38.5%
CCCn1c2ccccc2c2nnc(SCCN3CCOCC3)nc21 | -9.15%
C/C(CC(=O)Nc1ccccn1)=N\NC(=O)Cc1cccc2ccccc12 | 1.01%
CCC(=O)N(Cc1cc2ccc(C)cc2n2nnnc12)C1CCCCC1 | -32.3%
S=C(NCCc1ccccc1)N1CCCC1 | 9.47%
COC(=O)C(NC(=O)c1ccc(OC)cc1)(Nc1ncc(S(=O)(=O)c2ccc([N+](=O)[O-])cc2)s1)C(F)(F)F (centres unmarked) | -5.41%
Cc1ccc2nsnc2c1S(=O)(=O)N1CCN(CCc2ccccc2)CC1 | -42.6%
O=C(CN(Cc1ccc(Br)cc1)S(=O)(=O)c1ccccc1)NCc1ccccn1 | -42%
NCCCC[C@H]1NC(=O)[C@H](CCC(=O)O)NC(=O)c2cc([N+](=O)[O-])cc(I)c2OCC[C@@H](C(N)=O)NC1=O | 26.6%
CCC(C)Sc1cc(-c2nc3ccc(C)cn3c2NCc2ccccc2)ccc1OC.O=C(O)C(F)(F)F (centres unmarked) | -1.12%
CCOC(=O)CC(=O)CSc1ccc2nnc(-c3cccc(F)c3)n2n1 | -72.2%
Cc1cc(-c2ccc(C)c(S(=O)(=O)NCC3CCN(Cc4ccccc4F)CC3)c2)on1 | -52.8%
COc1ccc(/C(C)=N/NC(=O)c2ccccc2OCc2ccccc2)c(OC)c1 | 11.2%
CCOC(=O)N1CCN(Cc2nc(Cc3cccc(C(F)(F)F)c3)no2)CC1 | -15%
C=CCN1CCN(C(=O)c2oc3ccccc3c2C)CC1 | -0.434%
COc1cc(CN2CCCC(N3CCN(c4ccc(F)cc4)CC3)C2)ccc1F (centres unmarked) | -64.4%
CC1CCN(C(=O)COC(=O)c2ccccc2NC(=O)c2ccco2)CC1 | -60.9%
O=C(Cn1nc(-c2ccccc2)nc1-c1ccccc1)OC1CCCCC1 | 7.88%
Cl.ClC(CCN1CCN(Cc2ccccc2)CC1)c1ccccc1 (centres unmarked) | -20.6%
CCN(CC)c1ccc(NC(=O)c2ccc(Br)o2)cc1 | -24.3%

Compound | hERG current change (%, negative = inhibition) at 10uM
O=C(NCCSCc1ccc(Cl)cc1Cl)c1ccc(CN2CCOCC2)cc1 | -54.6%
O=C(Nc1ccc2c(c1)OCO2)c1ccc(N2C(=O)c3ccccc3C2=O)cc1 | -5.61%
COc1cccc(CC2(CO)CCCN(Cc3ccccc3-c3ccco3)C2)c1 (centres unmarked) | -75.8%
Cc1cccc(CN2CCCC(C(=O)c3ccc(C(F)(F)F)cc3)C2)n1 (centres unmarked) | -68.2%
Oc1ccc(C(=S)N2CCN(Cc3ccccc3)CC2)cc1 | -5.46%
Cc1cc(C)cc(NC(=O)N2CCN(Cc3ccc4c(c3)OCO4)CC2)c1 | -59%
COc1ccc(S(=O)(=O)N2CCN(Cc3cccc(F)c3)CC2)cc1 | -3.34%
COc1ccc(NC(=O)C(=O)NCC(c2ccco2)N2CCc3ccccc3C2)cc1OC (centres unmarked) | -69.4%
CCCc1[nH]n(-c2nc3ccccc3s2)c(=O)c1C=NCCCOC | -57.2%
O=C(CSc1nnc(COc2cccc3cccnc23)o1)N1CCN(C(=O)c2ccco2)CC1 | 0.452%
Cc1ccc([N+](=O)[O-])cc1S(=O)(=O)N1CCCC1 | 7.21%
Cc1nc2c(cnn2-c2ccccc2)c(=O)n1/N=C/c1ccccc1 | 11.9%
CC(C(N)=O)N1CC(c2ccc(Cl)cc2)CC1=O (centres unmarked) | -10.8%
C=CCNC(=O)c1onc(CSc2ccc(Cl)cc2)c1C(=O)NCC=C | -36.6%
COc1ccc(-n2c(-c3ccccc3[N+](=O)[O-])nc3ccccc3c2=O)cc1 | -68.7%
O=C(Nc1ccccc1C(=O)OCC(=O)N1CCc2ccccc2C1)c1ccco1 | -30.9%
CCOc1ccc(N2CC(C(=O)NCCCN3CCOCC3)CC2=O)cc1 (centres unmarked) | -5.47%
O=C(c1ccc2c(c1)ncn2C1CCCCCC1)N1CCC2(CC1)OCCO2 | -2.37%
Cc1ccc2c(CC(=O)OC(C)C(=O)Nc3ncc(Cl)cc3Cl)coc2c1 (centres unmarked) | -28.2%
COc1ccc(C2c3ccc4ccccc4c3Oc3ncn(CCCN(C)C)c(=N)c32)cc1 (centres unmarked) | -76.4%

Compound | hERG current change (%, negative = inhibition) at 10uM
CC1CCN(C(=O)CN2C(=O)c3cccc4cccc(c34)C2=O)CC1 | 2.37%
Cc1ccccc1NS(=O)(=O)c1ccc2c3c(cccc13)C(=O)N2C | -4.02%
Cc1cc(C)cc(COc2ccc3c(C)c(CC(=O)O)c(=O)oc3c2C)c1 | -41.4%
CN1C(=O)CC(N2CCN(c3ccccn3)CC2)C1=O (centres unmarked) | 1.46%
COc1ccc(/C=N/NC(=O)c2ccc(CN3c4cccc5cccc(c45)S3(=O)=O)cc2)cc1 | 4.03%
Cc1ccc(NC(=O)c2sc3ncn(CC(=O)N4CCN(c5ccccn5)CC4)c(=O)c3c2C)cc1Cl | -7.77%
Cl.OCCNc1nc(Nc2ccccc2)nc2ccccc12 | -35%
CC1CCCC(C)N1CCCNC(=O)C(=O)Nc1ccc2nc3n(c(=O)c2c1)CCCCC3 (centres unmarked) | 16.8%
Cc1cc(C)c(C)c(OCCNCc2ccccc2)c1.O=C(O)C(=O)O | -5.47%
C=CCn1c(N)c(C(=O)NCc2cccnc2)sc1=S | -35.1%
CCC(=O)c1ccc(OCC(O)Cn2nc(C)c(C(C)=O)c2C)cc1 (centres unmarked) | -36.7%
CCCc1[nH]n(-c2nc3ccccc3s2)c(=O)c1C=NCCN1CCOCC1 | -34.5%
Cc1ccc(S(=O)(=O)NCCC(=O)NCC(c2ccc(F)cc2)N2CCOCC2)cc1 (centres unmarked) | -5.84%
Cc1cccc(OCC(O)Cn2c(=N)n(CCN3CCCCC3)c3ccccc32)c1.Cl (centres unmarked) | -80.5%
CC(=O)N1CCN(C(=O)c2ccc(-c3ccccc3Cl)o2)CC1 | -20%
CSc1nncc(-c2ccc(F)c(F)c2)n1 | 10.8%
CCOC(=O)C1CCN(C(=O)c2ccccc2CCc2ccccc2)CC1 | -8.95%
O=C(CN1CCN(C(=O)c2ccc(-c3nc4ccccc4s3)o2)CC1)Nc1ccc(F)cc1 | -72.3%
CCN1CCN(C(=S)Nc2ccc3nc(N4CCN(CC)CC4)cc(C)c3c2)CC1 | -13.9%
